Results: the supplement of paper PMC11732987, “Enantioselective OTUD7B fragment discovery through chemoproteomics screening and high-throughput optimisation” (Communications Chemistry, 2025)

Key:
Assay in all cases: log2 ratio of Biotin-Ahx-Ub-VS probe labelling (fragment/DMSO); higher = less target engagement (more negative = stronger competition), active = hit call of the paper (q ≤ 0.05, log2 ratio ≤ -1)
Conditions in all cases: compound concentration: 200 uM; treatment time: 3 h
[1] = target: USP34 (UniProt Q70CQ2)
USP34, sequence (Q70CQ2 whole entry, the tested form may be a part): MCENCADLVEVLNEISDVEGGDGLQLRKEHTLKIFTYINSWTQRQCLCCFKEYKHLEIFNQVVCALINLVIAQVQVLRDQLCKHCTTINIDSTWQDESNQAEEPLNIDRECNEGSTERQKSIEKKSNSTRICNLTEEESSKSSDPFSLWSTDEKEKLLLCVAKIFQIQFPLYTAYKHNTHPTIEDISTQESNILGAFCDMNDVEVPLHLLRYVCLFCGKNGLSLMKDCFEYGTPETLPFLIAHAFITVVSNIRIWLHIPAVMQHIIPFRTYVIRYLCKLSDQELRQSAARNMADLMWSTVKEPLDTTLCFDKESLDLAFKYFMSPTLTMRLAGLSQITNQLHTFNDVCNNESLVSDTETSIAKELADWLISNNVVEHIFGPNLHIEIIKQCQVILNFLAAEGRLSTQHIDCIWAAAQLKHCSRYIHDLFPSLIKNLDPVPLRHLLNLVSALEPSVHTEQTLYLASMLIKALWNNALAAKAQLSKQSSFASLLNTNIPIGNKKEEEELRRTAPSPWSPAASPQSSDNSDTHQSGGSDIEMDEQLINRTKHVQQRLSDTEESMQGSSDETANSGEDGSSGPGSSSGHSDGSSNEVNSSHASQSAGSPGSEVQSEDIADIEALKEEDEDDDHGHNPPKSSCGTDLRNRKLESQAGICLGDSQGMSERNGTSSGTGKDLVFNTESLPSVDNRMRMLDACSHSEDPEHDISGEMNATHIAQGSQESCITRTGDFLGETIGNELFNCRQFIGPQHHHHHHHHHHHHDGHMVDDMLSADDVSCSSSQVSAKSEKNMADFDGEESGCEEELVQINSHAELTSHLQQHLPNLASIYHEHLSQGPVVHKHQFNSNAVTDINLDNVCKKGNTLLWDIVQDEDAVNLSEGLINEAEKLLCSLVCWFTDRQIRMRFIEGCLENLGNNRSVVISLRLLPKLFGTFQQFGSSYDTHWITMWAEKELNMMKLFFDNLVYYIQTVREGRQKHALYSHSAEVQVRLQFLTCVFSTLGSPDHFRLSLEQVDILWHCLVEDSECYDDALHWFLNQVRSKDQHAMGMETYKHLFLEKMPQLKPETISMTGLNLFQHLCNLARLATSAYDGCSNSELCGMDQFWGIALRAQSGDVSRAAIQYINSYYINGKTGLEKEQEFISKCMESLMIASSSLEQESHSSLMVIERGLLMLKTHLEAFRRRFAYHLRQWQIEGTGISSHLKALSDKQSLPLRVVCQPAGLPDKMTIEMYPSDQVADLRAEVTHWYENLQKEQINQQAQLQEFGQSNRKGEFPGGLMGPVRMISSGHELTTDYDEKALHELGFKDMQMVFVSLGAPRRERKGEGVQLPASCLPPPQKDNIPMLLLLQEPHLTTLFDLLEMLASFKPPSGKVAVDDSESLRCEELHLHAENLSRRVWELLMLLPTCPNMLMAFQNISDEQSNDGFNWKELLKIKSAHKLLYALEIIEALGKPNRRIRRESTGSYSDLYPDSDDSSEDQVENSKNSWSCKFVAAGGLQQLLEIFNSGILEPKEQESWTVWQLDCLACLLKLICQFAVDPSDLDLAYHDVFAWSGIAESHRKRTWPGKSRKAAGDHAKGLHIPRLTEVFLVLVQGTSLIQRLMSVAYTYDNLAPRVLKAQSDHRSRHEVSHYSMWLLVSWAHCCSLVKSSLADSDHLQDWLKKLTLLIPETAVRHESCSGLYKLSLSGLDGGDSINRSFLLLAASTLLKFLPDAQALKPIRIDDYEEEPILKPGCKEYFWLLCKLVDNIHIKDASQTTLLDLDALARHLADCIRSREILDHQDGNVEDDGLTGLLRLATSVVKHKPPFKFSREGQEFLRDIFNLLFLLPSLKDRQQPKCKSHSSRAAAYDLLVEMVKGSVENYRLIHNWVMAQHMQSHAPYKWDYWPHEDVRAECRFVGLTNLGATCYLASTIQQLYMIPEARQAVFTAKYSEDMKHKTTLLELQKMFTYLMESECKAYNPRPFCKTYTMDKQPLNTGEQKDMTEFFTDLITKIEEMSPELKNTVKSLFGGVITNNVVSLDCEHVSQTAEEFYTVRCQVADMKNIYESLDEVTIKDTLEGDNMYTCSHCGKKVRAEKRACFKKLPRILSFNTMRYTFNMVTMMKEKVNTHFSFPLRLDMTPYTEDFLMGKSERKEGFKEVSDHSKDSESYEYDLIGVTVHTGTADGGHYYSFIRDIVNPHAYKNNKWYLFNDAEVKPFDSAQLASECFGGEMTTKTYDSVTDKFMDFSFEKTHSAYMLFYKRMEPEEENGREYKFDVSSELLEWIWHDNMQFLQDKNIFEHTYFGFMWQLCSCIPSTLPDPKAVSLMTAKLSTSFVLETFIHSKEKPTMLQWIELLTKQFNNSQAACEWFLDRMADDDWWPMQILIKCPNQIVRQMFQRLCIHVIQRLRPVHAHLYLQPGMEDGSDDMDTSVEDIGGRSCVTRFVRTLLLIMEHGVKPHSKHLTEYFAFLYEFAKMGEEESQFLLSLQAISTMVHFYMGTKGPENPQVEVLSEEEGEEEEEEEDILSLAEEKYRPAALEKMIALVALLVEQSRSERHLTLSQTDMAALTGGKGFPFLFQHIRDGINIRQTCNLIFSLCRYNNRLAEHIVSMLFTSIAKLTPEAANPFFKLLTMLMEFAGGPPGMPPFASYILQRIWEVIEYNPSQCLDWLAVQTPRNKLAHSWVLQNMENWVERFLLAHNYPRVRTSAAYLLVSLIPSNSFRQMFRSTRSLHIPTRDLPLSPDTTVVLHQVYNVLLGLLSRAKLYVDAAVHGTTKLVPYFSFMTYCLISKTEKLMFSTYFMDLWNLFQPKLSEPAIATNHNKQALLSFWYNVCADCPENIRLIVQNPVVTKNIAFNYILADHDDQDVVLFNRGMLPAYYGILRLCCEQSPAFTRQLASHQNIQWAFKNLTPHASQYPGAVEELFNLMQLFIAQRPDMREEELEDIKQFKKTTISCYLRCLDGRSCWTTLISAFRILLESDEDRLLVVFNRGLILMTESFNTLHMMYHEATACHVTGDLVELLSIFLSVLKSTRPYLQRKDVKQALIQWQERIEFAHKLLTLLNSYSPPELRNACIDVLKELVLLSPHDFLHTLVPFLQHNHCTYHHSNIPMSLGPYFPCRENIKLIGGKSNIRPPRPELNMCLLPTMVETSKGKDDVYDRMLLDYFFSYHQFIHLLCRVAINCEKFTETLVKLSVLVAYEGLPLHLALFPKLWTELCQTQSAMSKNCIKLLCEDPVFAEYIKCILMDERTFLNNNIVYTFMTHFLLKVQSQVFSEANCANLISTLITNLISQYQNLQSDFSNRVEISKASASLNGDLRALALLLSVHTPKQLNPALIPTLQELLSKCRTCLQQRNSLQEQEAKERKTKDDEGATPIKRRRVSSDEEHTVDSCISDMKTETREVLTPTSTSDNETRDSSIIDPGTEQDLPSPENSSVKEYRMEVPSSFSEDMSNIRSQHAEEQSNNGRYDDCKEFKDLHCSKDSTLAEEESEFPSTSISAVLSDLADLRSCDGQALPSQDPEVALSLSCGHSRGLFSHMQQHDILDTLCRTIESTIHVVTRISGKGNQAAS
Summary of the method: (§1)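 The table lists average log2 ratios of fragment over vehicle, from an unpaired t-test on global-median-normalised Spectronaut label-free quantities. Proteins with ≥2 unique peptides were used. Samples were HEK293T lysate (495 µg) treated in triplicate with fragment at 200 µM or vehicle for 3 h, then with Biotin-Ahx-Ub-VS (0.5 µM final) for 1 h, with labelled DUBs NeutrAvidin-enriched and run by diaPASEF LC-MS/MS.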

[2] = target: T1, USP36 (UniProt Q9P275)
T1 sequence (whole entry): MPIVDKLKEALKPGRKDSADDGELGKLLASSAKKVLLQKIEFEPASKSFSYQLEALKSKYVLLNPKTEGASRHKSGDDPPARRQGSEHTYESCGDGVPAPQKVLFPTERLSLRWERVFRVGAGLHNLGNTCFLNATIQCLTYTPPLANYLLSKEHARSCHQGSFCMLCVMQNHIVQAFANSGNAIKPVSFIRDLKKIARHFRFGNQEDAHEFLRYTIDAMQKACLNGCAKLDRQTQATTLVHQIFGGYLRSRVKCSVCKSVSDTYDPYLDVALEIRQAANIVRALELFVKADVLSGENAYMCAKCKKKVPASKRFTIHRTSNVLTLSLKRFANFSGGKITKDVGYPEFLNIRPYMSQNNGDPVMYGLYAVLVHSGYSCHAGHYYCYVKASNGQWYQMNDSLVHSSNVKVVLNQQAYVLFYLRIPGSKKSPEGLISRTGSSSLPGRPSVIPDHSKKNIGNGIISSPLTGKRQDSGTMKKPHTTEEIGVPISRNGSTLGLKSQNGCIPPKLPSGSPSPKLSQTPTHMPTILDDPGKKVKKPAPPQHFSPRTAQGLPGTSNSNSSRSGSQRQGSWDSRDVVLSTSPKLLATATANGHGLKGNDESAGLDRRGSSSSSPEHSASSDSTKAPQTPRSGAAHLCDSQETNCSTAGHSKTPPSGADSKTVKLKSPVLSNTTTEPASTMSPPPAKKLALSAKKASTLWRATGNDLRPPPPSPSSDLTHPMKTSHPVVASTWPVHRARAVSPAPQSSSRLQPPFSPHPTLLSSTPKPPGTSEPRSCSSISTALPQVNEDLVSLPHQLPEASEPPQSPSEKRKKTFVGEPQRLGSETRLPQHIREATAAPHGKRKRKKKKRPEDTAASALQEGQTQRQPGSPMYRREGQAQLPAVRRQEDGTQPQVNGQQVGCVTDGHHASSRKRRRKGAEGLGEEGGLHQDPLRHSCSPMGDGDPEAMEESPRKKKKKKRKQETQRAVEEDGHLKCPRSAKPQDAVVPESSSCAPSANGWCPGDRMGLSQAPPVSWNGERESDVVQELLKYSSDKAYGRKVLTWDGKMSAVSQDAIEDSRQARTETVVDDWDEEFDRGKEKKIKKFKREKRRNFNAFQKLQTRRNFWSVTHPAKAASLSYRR
Summary of the method: as §1

[3] = target: T2, USP38 (UniProt Q8NB14)
T2 sequence (whole entry): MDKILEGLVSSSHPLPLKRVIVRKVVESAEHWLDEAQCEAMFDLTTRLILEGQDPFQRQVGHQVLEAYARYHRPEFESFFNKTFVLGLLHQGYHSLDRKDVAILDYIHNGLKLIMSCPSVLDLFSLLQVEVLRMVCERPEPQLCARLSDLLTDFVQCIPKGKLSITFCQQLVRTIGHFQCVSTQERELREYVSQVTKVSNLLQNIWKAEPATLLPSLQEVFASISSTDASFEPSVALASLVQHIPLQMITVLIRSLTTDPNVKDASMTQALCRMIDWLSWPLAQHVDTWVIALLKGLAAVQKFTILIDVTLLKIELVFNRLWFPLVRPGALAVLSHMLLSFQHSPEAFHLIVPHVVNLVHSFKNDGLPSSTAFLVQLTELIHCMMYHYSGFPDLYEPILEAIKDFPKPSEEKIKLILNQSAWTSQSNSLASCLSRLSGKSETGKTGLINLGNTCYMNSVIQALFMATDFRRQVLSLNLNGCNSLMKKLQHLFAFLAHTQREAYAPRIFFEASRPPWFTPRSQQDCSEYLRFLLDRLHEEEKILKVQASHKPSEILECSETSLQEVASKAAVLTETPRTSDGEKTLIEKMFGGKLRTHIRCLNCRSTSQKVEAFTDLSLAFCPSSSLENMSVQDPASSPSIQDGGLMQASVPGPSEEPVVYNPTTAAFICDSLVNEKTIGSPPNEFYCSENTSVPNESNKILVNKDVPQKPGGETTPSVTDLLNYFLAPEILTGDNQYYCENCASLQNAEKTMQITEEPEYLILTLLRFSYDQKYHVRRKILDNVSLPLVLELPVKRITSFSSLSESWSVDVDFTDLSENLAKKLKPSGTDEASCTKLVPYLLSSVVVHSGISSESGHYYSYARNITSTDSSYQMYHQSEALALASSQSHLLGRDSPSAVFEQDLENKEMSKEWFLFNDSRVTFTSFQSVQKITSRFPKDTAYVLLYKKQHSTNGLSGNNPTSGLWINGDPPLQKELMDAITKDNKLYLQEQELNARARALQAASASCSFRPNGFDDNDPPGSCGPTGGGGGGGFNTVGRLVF
Summary of the method: as §1

[4] = target: T3, USP39 (UniProt Q53GS9)
T3 sequence (whole entry): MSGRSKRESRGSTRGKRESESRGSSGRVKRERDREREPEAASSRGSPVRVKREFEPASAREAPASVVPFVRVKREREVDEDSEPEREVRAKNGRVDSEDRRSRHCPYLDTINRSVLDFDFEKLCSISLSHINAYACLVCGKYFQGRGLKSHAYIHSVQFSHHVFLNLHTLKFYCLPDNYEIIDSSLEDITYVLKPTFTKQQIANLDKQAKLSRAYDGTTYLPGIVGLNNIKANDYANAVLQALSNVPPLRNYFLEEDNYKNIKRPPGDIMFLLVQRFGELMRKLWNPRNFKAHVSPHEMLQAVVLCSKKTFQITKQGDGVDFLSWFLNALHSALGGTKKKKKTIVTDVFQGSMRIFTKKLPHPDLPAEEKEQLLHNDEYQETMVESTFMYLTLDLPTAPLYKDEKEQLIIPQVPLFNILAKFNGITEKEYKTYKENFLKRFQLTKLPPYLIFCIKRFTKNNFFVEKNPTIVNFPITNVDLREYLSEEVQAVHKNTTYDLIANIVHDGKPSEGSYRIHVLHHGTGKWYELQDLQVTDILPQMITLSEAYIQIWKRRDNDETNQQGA
Summary of the method: as §1

[5] = target: T4, USP4 (UniProt Q13107)
T4 sequence (whole entry): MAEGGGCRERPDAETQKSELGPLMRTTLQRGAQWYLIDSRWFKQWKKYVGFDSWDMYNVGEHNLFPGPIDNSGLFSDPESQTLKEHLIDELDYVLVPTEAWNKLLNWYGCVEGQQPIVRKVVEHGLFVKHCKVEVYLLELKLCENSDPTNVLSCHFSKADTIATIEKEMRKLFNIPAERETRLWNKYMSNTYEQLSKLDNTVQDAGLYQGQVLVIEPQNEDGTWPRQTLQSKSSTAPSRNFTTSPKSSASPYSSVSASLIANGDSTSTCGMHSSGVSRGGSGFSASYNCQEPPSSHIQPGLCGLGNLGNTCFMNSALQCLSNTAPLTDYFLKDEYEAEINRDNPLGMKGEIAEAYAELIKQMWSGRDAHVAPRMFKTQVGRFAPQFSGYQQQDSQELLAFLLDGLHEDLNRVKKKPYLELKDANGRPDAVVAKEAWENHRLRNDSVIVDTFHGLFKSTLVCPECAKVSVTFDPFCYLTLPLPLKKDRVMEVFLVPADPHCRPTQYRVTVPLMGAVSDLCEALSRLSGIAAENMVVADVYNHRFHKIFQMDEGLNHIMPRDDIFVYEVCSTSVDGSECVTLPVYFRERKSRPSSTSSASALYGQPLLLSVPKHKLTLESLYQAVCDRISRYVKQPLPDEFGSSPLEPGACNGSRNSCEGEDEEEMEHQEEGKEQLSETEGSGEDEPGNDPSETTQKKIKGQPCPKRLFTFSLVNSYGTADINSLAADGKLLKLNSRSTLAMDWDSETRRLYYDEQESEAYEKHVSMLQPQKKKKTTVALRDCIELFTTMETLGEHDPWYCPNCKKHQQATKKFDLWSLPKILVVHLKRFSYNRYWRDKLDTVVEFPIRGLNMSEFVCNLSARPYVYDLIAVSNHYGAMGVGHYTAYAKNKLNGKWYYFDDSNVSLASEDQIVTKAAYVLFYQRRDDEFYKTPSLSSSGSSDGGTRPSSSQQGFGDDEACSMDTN
Summary of the method: as §1

Measured: log2 ratio of Biotin-Ahx-Ub-VS probe labelling

CNC(=O)C1(NC(=O)CCl)CCCCC1
inactive: [1] 0.0737 | [2] 0.00681 | [3] 0.142 | [4] 0.392 | [5] 0.249
